Experimental data taken from the supplement of paper PMC11732987, “Enantioselective OTUD7B fragment discovery through chemoproteomics screening and high-throughput optimisation” (Communications Chemistry, 2025).

Legend:
Assay in all cases: log2 ratio of Biotin-Ahx-Ub-VS probe labelling (fragment/DMSO); higher = less target engagement (more negative = stronger competition), active = hit call of the paper (q ≤ 0.05, log2 ratio ≤ -1)
Settings in all cases: compound concentration: 200 uM; treatment time: 3 h
OTUD6B = molecular target: T1, OTUD6B (UniProt Q8N6M0)
T1 sequence (whole entry): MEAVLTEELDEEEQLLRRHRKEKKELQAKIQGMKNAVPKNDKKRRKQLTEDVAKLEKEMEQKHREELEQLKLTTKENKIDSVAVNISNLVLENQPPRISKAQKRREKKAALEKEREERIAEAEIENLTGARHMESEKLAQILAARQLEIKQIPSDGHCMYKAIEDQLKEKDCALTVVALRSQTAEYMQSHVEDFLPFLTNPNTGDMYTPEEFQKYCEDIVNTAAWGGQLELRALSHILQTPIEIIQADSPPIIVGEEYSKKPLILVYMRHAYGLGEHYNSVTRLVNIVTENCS
How it was run: (§1)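 Average log2 ratios of fragment over vehicle were obtained by unpaired t-test from global-median-normalised Spectronaut label-free quantities. Proteins with ≥2 unique peptides were included. HEK293T lysate (495 µg per sample) was treated in triplicate with fragment at 200 µM or vehicle for 3 h, then with Biotin-Ahx-Ub-VS at 0.5 µM final for 1 h, and labelled DUBs were NeutrAvidin-enriched and run by diaPASEF LC-MS/MS.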

OTUD7B = molecular target: T2, OTUD7B (UniProt Q6GQQ9)
T2 sequence (whole entry): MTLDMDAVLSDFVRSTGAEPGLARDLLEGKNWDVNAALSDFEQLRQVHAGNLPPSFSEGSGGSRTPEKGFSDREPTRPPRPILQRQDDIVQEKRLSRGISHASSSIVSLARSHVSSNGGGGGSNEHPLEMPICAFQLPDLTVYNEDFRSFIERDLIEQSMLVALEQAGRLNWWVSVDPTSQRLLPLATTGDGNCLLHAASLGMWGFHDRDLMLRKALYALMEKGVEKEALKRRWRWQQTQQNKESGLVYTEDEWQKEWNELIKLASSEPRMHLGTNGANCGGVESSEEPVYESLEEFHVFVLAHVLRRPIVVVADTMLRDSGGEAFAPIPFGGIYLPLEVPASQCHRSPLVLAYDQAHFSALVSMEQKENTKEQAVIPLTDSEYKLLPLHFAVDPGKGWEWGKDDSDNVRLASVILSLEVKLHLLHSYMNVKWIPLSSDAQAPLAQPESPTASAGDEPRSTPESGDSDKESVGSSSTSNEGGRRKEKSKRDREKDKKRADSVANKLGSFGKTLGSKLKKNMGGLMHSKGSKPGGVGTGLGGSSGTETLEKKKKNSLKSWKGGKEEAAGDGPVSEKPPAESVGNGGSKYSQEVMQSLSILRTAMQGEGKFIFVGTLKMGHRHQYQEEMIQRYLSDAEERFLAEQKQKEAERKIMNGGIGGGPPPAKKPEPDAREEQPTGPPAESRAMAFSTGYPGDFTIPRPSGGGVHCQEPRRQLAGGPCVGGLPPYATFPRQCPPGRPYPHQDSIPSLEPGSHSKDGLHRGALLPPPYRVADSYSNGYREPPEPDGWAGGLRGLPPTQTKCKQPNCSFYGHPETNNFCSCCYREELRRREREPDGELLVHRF
How it was run: as §1

PRPF8 = PRPF8 (UniProt Q6P2Q9)
How it was run: as §1

PSMD7 = molecular target: T3, PSMD7 (UniProt P51665)
T3 sequence (whole entry): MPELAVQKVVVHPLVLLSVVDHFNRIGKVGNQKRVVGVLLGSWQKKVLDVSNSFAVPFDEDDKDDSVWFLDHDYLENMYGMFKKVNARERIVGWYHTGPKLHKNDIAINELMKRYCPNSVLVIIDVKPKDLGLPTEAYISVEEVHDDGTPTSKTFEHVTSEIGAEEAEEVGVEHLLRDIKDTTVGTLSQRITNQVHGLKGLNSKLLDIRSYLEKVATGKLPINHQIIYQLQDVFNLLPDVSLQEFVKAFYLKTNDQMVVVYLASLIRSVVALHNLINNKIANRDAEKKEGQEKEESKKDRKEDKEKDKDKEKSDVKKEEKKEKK
How it was run: as §1

UCHL1 = UCHL1 (UniProt P09936)
How it was run: as §1

UCHL3 = molecular target: T4, UCHL3 (UniProt P15374)
T4 sequence (whole entry): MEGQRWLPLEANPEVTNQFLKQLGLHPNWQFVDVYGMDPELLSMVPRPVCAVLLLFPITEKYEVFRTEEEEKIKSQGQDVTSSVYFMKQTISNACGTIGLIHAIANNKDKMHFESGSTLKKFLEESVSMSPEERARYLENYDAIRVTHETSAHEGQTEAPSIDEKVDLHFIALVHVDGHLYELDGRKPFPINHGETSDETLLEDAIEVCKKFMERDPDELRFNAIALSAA
How it was run: as §1

UCHL5 = molecular target: T5, UCHL5 (UniProt Q9Y5K5)
T5 sequence (whole entry): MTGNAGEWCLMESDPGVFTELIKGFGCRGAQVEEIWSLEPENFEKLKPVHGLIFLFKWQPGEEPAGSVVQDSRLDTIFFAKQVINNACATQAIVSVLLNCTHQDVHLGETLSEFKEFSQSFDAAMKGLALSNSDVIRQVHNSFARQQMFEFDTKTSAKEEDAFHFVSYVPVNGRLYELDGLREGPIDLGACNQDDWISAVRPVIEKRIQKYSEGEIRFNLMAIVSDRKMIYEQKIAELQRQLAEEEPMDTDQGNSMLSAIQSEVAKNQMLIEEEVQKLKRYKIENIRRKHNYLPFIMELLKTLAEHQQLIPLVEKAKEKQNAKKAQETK
How it was run: as §1

USP10 = USP10 (UniProt Q14694)
How it was run: as §1

USP15 = molecular target: T6, USP15 (UniProt Q9Y4E8)
T6 sequence (whole entry): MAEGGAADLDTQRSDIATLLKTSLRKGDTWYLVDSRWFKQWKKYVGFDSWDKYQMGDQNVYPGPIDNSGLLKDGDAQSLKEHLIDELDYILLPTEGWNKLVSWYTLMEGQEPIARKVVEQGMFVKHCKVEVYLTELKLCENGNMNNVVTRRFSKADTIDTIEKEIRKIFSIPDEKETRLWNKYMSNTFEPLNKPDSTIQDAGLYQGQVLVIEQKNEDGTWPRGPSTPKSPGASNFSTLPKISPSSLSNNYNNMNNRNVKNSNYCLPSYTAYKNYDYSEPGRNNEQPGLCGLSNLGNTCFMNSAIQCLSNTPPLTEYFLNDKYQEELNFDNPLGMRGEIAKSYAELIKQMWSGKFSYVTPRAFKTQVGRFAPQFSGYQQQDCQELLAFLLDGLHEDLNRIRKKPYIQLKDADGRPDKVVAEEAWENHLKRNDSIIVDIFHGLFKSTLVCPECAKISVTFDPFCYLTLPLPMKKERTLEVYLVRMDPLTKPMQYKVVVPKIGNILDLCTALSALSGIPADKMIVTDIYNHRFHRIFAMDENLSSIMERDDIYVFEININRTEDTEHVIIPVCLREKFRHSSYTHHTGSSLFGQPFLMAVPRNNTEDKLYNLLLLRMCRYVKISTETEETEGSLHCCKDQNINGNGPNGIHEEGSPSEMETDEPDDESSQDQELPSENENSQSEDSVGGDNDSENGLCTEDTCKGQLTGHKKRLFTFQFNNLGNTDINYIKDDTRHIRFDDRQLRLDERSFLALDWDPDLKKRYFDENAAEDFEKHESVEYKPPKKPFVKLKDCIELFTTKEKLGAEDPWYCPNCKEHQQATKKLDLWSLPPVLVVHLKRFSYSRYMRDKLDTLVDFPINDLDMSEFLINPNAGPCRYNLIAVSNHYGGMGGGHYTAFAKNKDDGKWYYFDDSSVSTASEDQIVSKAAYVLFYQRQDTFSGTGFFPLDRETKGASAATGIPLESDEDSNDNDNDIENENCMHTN
How it was run: as §1

USP16 = USP16 (UniProt Q9Y5T5)
How it was run: as §1

Measured: log2 ratio of Biotin-Ahx-Ub-VS probe labelling

USP10, sequence (Q14694 whole entry): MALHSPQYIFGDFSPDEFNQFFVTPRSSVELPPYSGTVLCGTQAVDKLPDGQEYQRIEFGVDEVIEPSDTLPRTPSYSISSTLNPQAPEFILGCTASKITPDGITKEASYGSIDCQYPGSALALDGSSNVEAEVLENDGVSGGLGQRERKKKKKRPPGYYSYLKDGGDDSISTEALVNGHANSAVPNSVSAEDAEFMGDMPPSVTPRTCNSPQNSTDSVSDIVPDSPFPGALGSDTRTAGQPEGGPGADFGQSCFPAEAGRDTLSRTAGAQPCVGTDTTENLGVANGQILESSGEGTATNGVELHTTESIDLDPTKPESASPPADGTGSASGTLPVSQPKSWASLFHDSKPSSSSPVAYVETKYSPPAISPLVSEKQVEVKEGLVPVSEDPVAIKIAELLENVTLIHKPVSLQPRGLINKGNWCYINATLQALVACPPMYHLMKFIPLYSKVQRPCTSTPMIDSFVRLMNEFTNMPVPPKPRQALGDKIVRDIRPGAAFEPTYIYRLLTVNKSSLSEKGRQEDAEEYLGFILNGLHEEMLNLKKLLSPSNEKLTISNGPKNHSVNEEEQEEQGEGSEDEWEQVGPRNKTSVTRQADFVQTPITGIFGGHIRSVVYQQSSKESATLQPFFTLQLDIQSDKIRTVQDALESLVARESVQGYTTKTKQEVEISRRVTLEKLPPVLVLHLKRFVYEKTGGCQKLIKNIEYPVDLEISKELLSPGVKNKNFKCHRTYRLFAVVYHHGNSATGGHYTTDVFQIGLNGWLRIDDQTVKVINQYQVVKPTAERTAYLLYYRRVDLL
UCHL1, sequence (P09936 whole entry, looked up): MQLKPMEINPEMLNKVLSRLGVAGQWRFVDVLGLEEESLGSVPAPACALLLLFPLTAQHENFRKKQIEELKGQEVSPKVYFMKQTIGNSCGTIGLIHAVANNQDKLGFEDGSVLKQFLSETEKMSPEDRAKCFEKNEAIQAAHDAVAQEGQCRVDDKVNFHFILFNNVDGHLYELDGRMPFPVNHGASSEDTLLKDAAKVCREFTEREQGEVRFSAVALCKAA
USP16, sequence (Q9Y5T5 whole entry, looked up): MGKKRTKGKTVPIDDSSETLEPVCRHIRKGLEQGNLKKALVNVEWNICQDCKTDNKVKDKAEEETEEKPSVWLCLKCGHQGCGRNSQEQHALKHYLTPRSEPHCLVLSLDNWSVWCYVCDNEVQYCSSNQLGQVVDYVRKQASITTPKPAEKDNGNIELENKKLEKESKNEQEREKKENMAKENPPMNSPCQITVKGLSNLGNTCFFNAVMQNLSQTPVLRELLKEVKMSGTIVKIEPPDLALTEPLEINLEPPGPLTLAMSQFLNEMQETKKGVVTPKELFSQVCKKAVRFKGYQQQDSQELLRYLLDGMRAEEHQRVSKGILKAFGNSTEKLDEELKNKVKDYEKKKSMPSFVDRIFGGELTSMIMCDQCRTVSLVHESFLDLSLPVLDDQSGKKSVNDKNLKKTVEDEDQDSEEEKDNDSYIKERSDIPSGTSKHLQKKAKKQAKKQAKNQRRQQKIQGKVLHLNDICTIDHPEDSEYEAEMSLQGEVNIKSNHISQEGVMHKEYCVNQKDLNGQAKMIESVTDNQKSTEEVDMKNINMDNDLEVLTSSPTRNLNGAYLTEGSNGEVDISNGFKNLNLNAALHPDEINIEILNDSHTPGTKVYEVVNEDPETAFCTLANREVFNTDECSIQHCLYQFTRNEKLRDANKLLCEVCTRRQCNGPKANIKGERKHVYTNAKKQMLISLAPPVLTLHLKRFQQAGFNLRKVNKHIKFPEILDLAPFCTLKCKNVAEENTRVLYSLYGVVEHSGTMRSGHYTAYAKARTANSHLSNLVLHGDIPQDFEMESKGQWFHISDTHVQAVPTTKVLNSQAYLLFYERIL

CCN(C(=O)CCl)C1CCS(=O)(=O)C1 (stereo not given)
active: UCHL1 -1.26
inactive: OTUD6B -0.144 | OTUD7B -0.284 | PRPF8 -0.167 | PSMD7 -0.00588 | UCHL3 0.365 | UCHL5 -0.0522 | USP10 -0.169 | USP15 -0.218 | USP16 -0.707
